Screens deposited in PubChem BioAssay by National Center for Advancing Translational Sciences (NCATS).
Sfp PPTase inh: blocks B. subtilis Sfp PPTase activity. AID 1490. Q9F4F7. Potency, µM, for the others: largest response in the series, negative = inhibition, usual class: inhibitors. 310,000 compounds, 3.5% hits. Biochemical Sfp PPTase activity, qHTS;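 also: the enzyme is Sfp with the accession as filed and its product quenches rhodamine fluorescence; 0% = enzyme reaction without inhibitor and -100% = no enzyme wells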
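Reaction rates are the 30-min fluorescence difference (ex 525, em 598 nm) in wells containing 15 nM Sfp, 5 uM rhodamine-CoA and 12.5 uM BHQ-2-YbbR at pH 7.6 with 10 mM MgCl2.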
JMJD2A Tudor inh: JMJD2A Tudor domain (human) inhibition. AlphaScreen JMJD2A-Tudor / H3K4me3 peptide binding. Potency, µM (doses to about 114 µM), for inactives: top-dose activity change, negative = inhibition, actives largely listed as inhibitors. O75164. 390,000 compounds, 4.4% hits. AID 504339; also: % is scaled to controls: 0 for no effect and ±100 for the full control effect; nearly all actives have a fitted effect of over 50% in size
G9a block: blocks human histone lysine methyltransferase G9a; Q96KQ7; G9a H3K9 monomethylation, AlphaScreen, 2 h; Potency, µM (top dose mostly 102 µM), inactives show top-dose activity, negative = inhibition, actives largely listed as inhibitors; 350,000 compounds, 8.8% hits; AID 504332; also: % is scaled to controls: 0 for no effect and ±100 for the full control effect; nearly all actives have a fitted effect of over 75% in size
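Compounds were preincubated with 20 nM G9a for 15 min, after which biotinylated H3K9 peptide (500 nM) and SAM (20 uM) started a 2 h room-temperature reaction. Monomethylated product was quantified by antibody-based AlphaScreen chemiluminescence.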
L3MBTL1 block: L3MBTL1 (human) inhibition; Q9Y468; AlphaScreen L3MBTL1–H3K9me1 peptide binding; 230,000 compounds, 0.66% hits; Potency, µM (doses to about 57.1 µM), inactives show at the top dose activity, negative = inhibition, usual class: inhibitors; also: % is scaled to controls: 0 for no effect and ±100 for the full control effect; nearly all actives have a fitted effect of over 60% in size
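AlphaScreen proximity signal between nickel-chelate acceptor and streptavidin donor beads (final 10 ug/mL) reports binding of 50 nM L3MBTL1 to 75 nM biotin-H3 K9me1 peptide; complex incubated with compounds 30 min at room temperature; cefsulodin titration as control.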
BAZ2B block: BAZ2B (human) inhibition | Q9UIF8 | AlphaScreen BAZ2B-H3K14Ac peptide displacement | AID 504333 | Potency, µM (top dose mostly 114 µM), inactives show at the highest dose activity change, negative = inhibition, usual class: inhibitors | 360,000 compounds, 4.4% hits; also: % is scaled to controls: 0 for no effect and ±100 for the full control effect; nearly all actives have a fitted effect of over 60% in size
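Protein-peptide AlphaScreen: BAZ2B 50 nM, b-H3K14Ac 50 nM, 1x PBS pH 7.4 + 0.01% Tween-20. Preincubation 30 min RT; cpd 30 min RT (top 110 uM); beads 20 min RT, light-protected.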
HP1b chromo inh: inhibitors of HP1-beta chromodomain binding to methylated histone tails. AlphaScreen HP1-beta / biotin-H3K9me3 peptide binding. Potency, µM (top dose mostly 114 µM), for inactives: top-dose activity change, negative = inhibition, usual class: inhibitors. 390,000 compounds, 0.56% hits; also: nearly all actives have a fitted effect of over 70% in size
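HP1-beta protein (50 nM final) preincubated 30 min at room temperature with biotinylated H3(1-18)K9me3 peptide (50 nM) in PBS pH 7.4, 0.01% Tween-20, then compound added for 30 min. AlphaScreen streptavidin donor/nickel chelate acceptor beads (10 ug/mL final), 30 min dark, luminescence read.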
* hit, by the source's call; ? = inconclusive; . = not tested or not shown; ! = a repeat was not active; [ ] = another dose, or the depositor's remark. Most compounds without a hit are left out; they make up all but 12% or so of the library. Calls follow the shape of the dose curve; as a rule, active = well fitted curve in the direction sought with a large enough effect; inconclusive = small, poorly fitted or top-dose-only effect, or another doubt; inactive = no such curve, though single readings can be large; an effect the other way counts as inactive or inconclusive. Potency is read from the fitted curve at half-maximal effect.

SMILES | Sfp PPTase inh | JMJD2A Tudor inh | G9a block | L3MBTL1 block | BAZ2B block | HP1b chromo inh
CCC(C)(C)n1nnnc1C(c1ccc(OC)c(OC)c1)N1CCN(c2ccc(F)cc2)CC1 (stereo unspecified) | ? | ? | 22µM* | 0% | 6% | -3%
COc1ccc2nc(/C=N/NC(=O)CCNC(=O)OC(C)(C)C)ccc2c1 | 11% | -24% | 32µM* | . | -15% | 13%
C(=N\N1CCN(Cc2cccc3ccccc23)CC1)/c1ccco1 | -17% | 56µM* | 40µM* | . | ? | 45µM*
COc1ccccc1NC(=O)CSc1n[nH]c(-c2ccccn2)n1 | -8% | 3.5µM* | 12% | . | 4.5µM* | 23%
CCN(CC)C(=O)c1sc2c(c1C)c(=O)n(-c1ccc(C)c(C)c1)c(=O)n2CC(=O)Nc1ccc(OC)cc1OC | . | -22% | 4%[59 µM] | . | -8% | -8%
CC1=C(C(=O)OCc2ccccc2)C(c2ccc(Cl)cc2Cl)NC(=O)N1CCCC(=O)O (stereo unspecified) | ? | -21% | 56µM* | ? | -39% | 66%
O=C(CSc1nnc(-c2ccc(Cl)cc2)n1Cc1ccco1)Nc1ccc2c(c1)OCCO2 | 32µM* | -33% | 45µM* | -28% | -1% | 3%
Cc1ccc(CNC(=O)c2ccccc2SCC(=O)NCC2CCCCC2)cc1 | 23% | -11% | 45µM* | 16% | 7% | 39%
COC(=O)/C=C/c1cc(O)ccc1O | 50µM* | . | 2.8µM* | . | . | .
Cc1cccc(OCC(=O)N/N=C/C=C/c2ccco2)c1 | ? | -35% | 8.9µM* | ? | ? | -1%
O=C(O)Cc1cccc(OCCCN(Cc2cccc(C(F)(F)F)c2Cl)CC(c2ccccc2)c2ccccc2)c1 | 45µM* | . | 18µM* | . | . | .
CCOc1cccc(C2/C(=C(/O)c3ccc4c(c3)CC(C)O4)C(=O)C(=O)N2Cc2ccncc2)c1 (stereo unspecified) | 2% | 22µM* | . | . | -32% | -19%
O=c1cc(-c2ccc(O)cc2)oc2cc(O)c(C3OC(CO)C(O)C(O)C3O)c(O)c12 (stereo unspecified) | 8% | ? | ? | 16µM* | ? | -1%
Cc1ccc(NC(=O)CN2C(=O)N/C(=C/c3cc(C)n(-c4ccc(C(=O)O)cc4)c3C)C2=O)cc1 | -45% | 79µM* | 28µM* | . | 40µM* | -18%
COc1ccc(CCNC(=O)CCCCn2c(=O)c3ccccc3n(Cc3cccc(C)c3)c2=O)cc1OC | . | -19% | -4%[59 µM] | . | -10% | 27%
CN(CC(=O)Nc1ccc(Cl)c(C(F)(F)F)c1)C(=O)c1cn2ccccc2n1 | . | -13% | 35µM* | -1% | ? | 16%
O=C1[C@@H]2C[C@@H]3C[C@H]1C[C@@](O)(C3)C2 | 2% | . | -6%[12.7 µM] | . | . | .
CNC(=S)Nc1ccc(C(N)=O)cc1 | 79µM* | 10% | . | 47% | 9% | 15%
Cc1ccc(NC(=O)c2cnc(SCC(=O)N3CCOCC3)n(C)c2=O)cc1 | . | -15% | 10%[59 µM] | . | -3% | 20%
O=Nc1ccc(O)c2ncccc12 | ? | 28µM* | ? | ? | 22µM* | -2%
O=C(c1ccc(-c2ccc([N+](=O)[O-])cc2Cl)o1)N1CCOCC1 | 40µM* | -6% | 45µM* | -15% | -35% | 22%
Cc1cc(C)c(NC(=O)c2nc3ccccc3nc2N2CCCCC2)c(C)c1 | . | -1% | -5%[59 µM] | . | 3% | 30%
NC(=O)C1CCN(C(=O)COc2ccc3c4c(c(=O)oc3c2)CCCC4)CC1 | 15% | -32% | -37% | -6% | ? | 6%
O=C(NCCSCc1ccccc1)C1CCN(S(=O)(=O)Cc2ccccc2)CC1 | . | 7% | -9%[59 µM] | . | 16% | 76%
COc1ccc(C(=O)Oc2ccc(Br)cc2C(=S)N2CCOCC2)cc1 | -6% | -31% | 56µM* | . | -24% | 70%
SMILES | Sfp PPTase inh | JMJD2A Tudor inh | G9a block | L3MBTL1 block | BAZ2B block | HP1b chromo inh
CCOc1cc(C(C(=O)NCC2CCCO2)N(C(=O)Cn2nnc3ccccc32)c2ccc(OC)c(OC)c2)ccc1O (stereo unspecified) | 12% | 13% | 45µM* | . | -1% | 21%
O=C(NC(=S)N1CCCCC1c1cccnc1)c1ccc(F)cc1 (stereo unspecified) | -16% | -19% | 32µM* | . | -13%[57.1 µM] | -1%
CCCCc1nc(SCC(=O)Nc2nnc(CCCC)s2)n[nH]1 | 14% | 3% | ? | 0%[11.4 µM] | -28% | 43%
C=C(C)Cn1c(CCn2c3ccccc3c3ccccc32)n[nH]c1=S | 6% | -27% | ? | 2% | -32% | 31%
CCCCn1c(-c2cc(Cl)ccc2OC)n[nH]c1=S | ? | 13µM* | 2µM* | . | -5% | -15%
COc1ccc(-c2cc(-c3ccco3)[nH]c(=O)c2C#N)cc1 | 50µM* | ? | . | . | 56µM* | 17%
COc1ccccc1OCC(=O)Nc1cc(S(=O)(=O)N2CCCCC2)ccc1N1CCCCC1 | -15% | ? | 8.9µM* | -6% | 79µM* | -3%
COc1ccc(/C=C(\C#N)C(=O)NC(C)c2ccccc2)cc1O (stereo unspecified) | -16% | -24% | 7% | . | -3% | -16%
Cc1cc(C)c2c(c1)[C@@H]1C=CC[C@@H]1[C@H](c1ccc(S(=O)(=O)N3CCOCC3)cc1)N2 | 10µM* | ? | 3.5µM* | -1% | -10% | 1%
CCn1cc(S(=O)(=O)c2ccccc2)c(=O)c2cc(F)c(N3CCCCCC3)cc21 | . | -16% | 4%[59 µM] | . | 3% | 39%
Cc1sc2ncnc(N3CCC(C(=O)Nc4ccc(Br)cc4Br)CC3)c2c1C | . | -14% | 40µM* | 3% | 7% | 12%
COc1cccc(CN2CCN(Cc3[nH]c4ccccc4c3C)CC2CCO)c1 (stereo unspecified) | 7% | ? | ? | -7% | 35µM* | 2%
CCCc1sc(N/N=C/c2ccccn2)nc1-c1ccc(Br)cc1 | 1% | 50µM* | -5%[59 µM] | -14% | -33% | 6%
C=CCSc1nccc(=O)[nH]1 | 10% | 50µM* | 18%[59 µM] | 1% | 6% | 22%
O=[N+]([O-])c1cc2c(cc1CN1CCN(c3ccccc3F)CC1)OCO2 | -8% | -31% | -19%[59 µM] | -7% | 56µM* | 9%
COc1ccc(NC(=O)CSc2nncn2C)cc1 | 4% | -4% | -3%[2.33 µM] | . | 6% | 36%
CC(C)C(=O)N1CCC(n2nccc2NC(=O)CCc2ccccc2)CC1 | 4% | 25µM* | 2% | . | -2%[57.1 µM] | 9%
Cc1nc(Nc2ccccc2F)c2oc3ccccc3c2n1 | -3% | 5% | 32µM* | . | -36% | 23%
Fc1cccc(-n2ncc3c2ncn2nc(COc4ccc(Cl)cc4)nc32)c1 | . | 1% | 12%[59 µM] | . | 5% | 46%
